# Results as given in the supplement of paper PMC10646978.
# ± gives the standard deviation.
# Columns and labels:
# Settings in all cases: modulator concentration 10 µM
# [1] = tested on: RAW-Dual (murine macrophage reporter line); experiment: NF-kB reporter (SEAP) activity fold change vs agonist alone; higher = enhanced NF-kB activity
# Outline: (§1)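 RAW-Dual murine macrophage reporter cells were plated at 50 000 per well in 384-well plates, pin-transferred compound to 10 μM final, and pre-incubated for 1 hour at 37 °C before a PRR agonist was added and the cells incubated overnight. NF-κB activity was read from supernatant SEAP with QUANTI-Blue at 620 nm absorbance, and IRF activity from Lucia luciferase with QUANTI-Luc by luminescence. Each signal was expressed as fold change by dividing by the mean agonist-only control on the same plate. Two replicate plates were averaged, with errors obtained by propagation.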
# [2] = tested on: RAW-Dual (murine macrophage reporter line); experiment: IRF reporter (Lucia luciferase) activity fold change vs agonist alone; higher = enhanced IRF activity
# Outline: as §1
# [3] = tested on: RAW-Dual (murine macrophage reporter line); experiment: viability score (confluency relative to resting cells, overnight) (fraction); higher = more viable, active = viable (0.7 or more)
# Outline: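 Two confluency masks, generated with IncuCyte software over all imaged wells, were applied to IncuCyte images of RAW-Dual macrophages. The cells, in 384-well plates, had been exposed overnight to 10 μM final compound. The viability score is confluency as a fraction of resting cells, and a compound met the cutoff only with both masks above 70% of resting cells.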
# [4] = agonist: CpG ODN 1826 0.5 ug/mL
SMILES,"NF-kB reporter [1, 4]",NF-kB reporter ([1]; agonist: LPS 0.1 ug/mL),NF-kB reporter ([1]; agonist: MPLA […]),IRF reporter ([2]; agonist: 3'3'-cGAMP 10 ug/mL),IRF reporter ([2]; agonist: LPS 0.1 ug/mL),IRF reporter ([2]; agonist: MPLA […]),viability score [3]
CN(C)CCCOc1nn(Cc2ccccc2)c2ccccc12.Cl,0.704 ± 0.032,0.913 ± 0.073,0.803 ± 0.045,0.892 ± 0.043,1.14 ± 0.27,1.22 ± 0.43,1 (active)
CN1CCN(c2ccc(-c3cccc(NC(=O)COc4ccc(Cl)cc4Cl)c3)nn2)CC1,0.46 ± 0.09,0.922 ± 0.086,1 ± 0.13,0.65 ± 0.043,1.16 ± 0.18,1.12 ± 0.29,0.982 (active)
COc1ccc2ccccc2c1-c1nnc2ccc(C(F)(F)F)cn12,0.87 ± 0.1,0.997 ± 0.056,0.854 ± 0.089,0.992 ± 0.036,1.37 ± 0.18,1.07 ± 0.2,1.01 (active)
Cn1nccc1-c1ccc(CNC(=O)c2cc(Br)cs2)cn1,1.02 ± 0.082,0.974 ± 0.078,1.16 ± 0.12,1.03 ± 0.032,1.35 ± 0.17,1.53 ± 0.23,1 (active)
Oc1ccc(Nc2nc(Nc3ccc(O)cc3)nc(N3CCOCC3)n2)cc1,0.559 ± 0.13,2.28 ± 0.18,4.45 ± 0.34,0.383 ± 0.016,2.4 ± 0.25,4.43 ± 1.1,0.757 (active)
COc1cc2nc(N(C)CCCNC(=O)C3CCCO3)nc(N)c2cc1OC (stereo unspecified) [Prestw-322],1.45 ± 0.43,0.957 ± 0.11,1.02 ± 0.068,0.695 ± 0.13,0.934 ± 0.35,0.866 ± 0.11,0.996 (active)
C=C1CCC(NS(=O)(=O)c2ccc(-c3coc(C)n3)cc2)CC1,1.04 ± 0.056,1.15 ± 0.091,1.14 ± 0.062,1.22 ± 0.062,1.14 ± 0.11,1.2 ± 0.17,0.834 (active)
CCOC(=O)C1=C(C)NC(C)=C(C(=O)OC)C1c1ccco1 (stereo unspecified),1.03 ± 0.17,0.955 ± 0.1,1.03 ± 0.086,0.95 ± 0.037,1.14 ± 0.18,1.2 ± 0.25,1.01 (active)
O=c1[nH]c2ccccc2n1CCN1CCN(c2cccc(C(F)(F)F)c2)CC1,0.278 ± 0.037,0.403 ± 0.097,0.448 ± 0.028,0.953 ± 0.034,1.24 ± 0.34,1.51 ± 0.2,0.915 (active)
O=C(Nc1ccc([N+](=O)[O-])cc1)Nc1ccc(Cl)cn1,0.838 ± 0.065,0.942 ± 0.074,0.986 ± 0.14,0.893 ± 0.041,1.39 ± 0.1,1.61 ± 0.14,1 (active)
CC1=C(C(=O)N2CCOCC2)C(c2cccs2)NC(=O)N1 (stereo unspecified),1.12 ± 0.18,0.973 ± 0.1,0.965 ± 0.076,0.933 ± 0.047,1.07 ± 0.11,1.17 ± 0.14,0.986 (active)
CN(C)CCN(Cc1ccccc1)Cc1cccc(Cl)c1,0.976 ± 0.057,0.928 ± 0.16,1.05 ± 0.044,0.838 ± 0.04,1.02 ± 0.048,0.87 ± 0.1,0.999 (active)
CCn1cc(C(=O)NN)c(=O)c2cc(F)c(N3CCCCCC3)cc21,0.966 ± 0.076,0.98 ± 0.091,0.979 ± 0.12,0.965 ± 0.035,1.29 ± 0.11,1.19 ± 0.12,1.01 (active)
